Measurements as given in PubChem BioAssay AID1159580 (chemical genetic matrix, 2015).
Where “and” joins values, the source holds several entries; their conditions need not be identical. Identical values can stand only once. The campaign covered roughly 5,500 compounds. About 2,000 (36%) were called active. Another 18% or so got no clear call; they are omitted. Rule as the data show it: active = normalized growth mostly below about 0.91 (no sharp cut-off); inconclusive = no clear call, values can overlap the other calls; inactive = mostly above about 0.92. This is one part of the list.

Assay: chemical genetic growth profiling, strain panel (AID 1159580);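 also: tested at 20 µM; growth read once vehicle control cultures reached saturation at 30 °C; 1 = growth at the plate median or of vehicle wells; lower values mean less growth of the strain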
Details: S. cerevisiae deletion strains, growth OD
[1] = locus YAL013W, strain DEP1, stronger effect = lower value
[2] = locus YDR150W, strain NUM1, stronger effect = lower value
[3] = locus YMR307W, strain GAS1, stronger effect = lower value
[4] = locus YNL322C, strain KRE1, stronger effect = lower value
[5] = locus YPL241C, strain CIN2, stronger effect = lower value

Measured: normalized growth

CCCCC/C=C\CC(O)/C=C/c1cccc(CC(O)CCCCO)n1 (stereo not drawn)
inactive: [1] 1.03 | locus YAL040C, strain CLN3, stronger effect = lower value 0.995 | locus YCL061C, strain MRC1 (second series), stronger effect = lower value 0.996 | [2] 1 | locus YDR363W, strain ESC2, stronger effect = lower value 1.01 | locus YER002W, strain NOP16, stronger effect = lower value 0.982 | [3] 1.01 | locus YNL153C, strain GIM3, stronger effect = lower value 1 | locus YNL175C, strain NOP13, stronger effect = lower value 0.985 | locus YNL197C, strain WHI3, stronger effect = lower value 0.974 | locus YNL224C, strain SQS1, stronger effect = lower value 0.975 | [4] 1.01 | locus YOR083W, strain WHI5 (second series), stronger effect = lower value 0.991 | [5] 0.995

CCCCCC/C=C\CCCCCCCc1cccc(O)c1C(=O)O
active: locus YER155C, strain BEM2 (second series), stronger effect = lower value 0.843 | locus YMR058W, strain fet3, stronger effect = lower value 0.734 | locus YMR125W, strain sto1, stronger effect = lower value 0.852
inactive: [1] 1.08 | locus YAL021C, strain ccr4, stronger effect = lower value 0.972 | locus YAL026C, strain drs2, stronger effect = lower value 0.979 | locus YAL030W, strain snc1, stronger effect = lower value 0.974 | locus YBL061C, strain skt5, stronger effect = lower value 0.98 | locus YBR009C, strain hhf1, stronger effect = lower value 0.997 | locus YBR021W, strain FUR4, stronger effect = lower value 0.929 | locus YBR023C, strain chs3, stronger effect = lower value 0.967 | locus YBR171W, strain sec66, stronger effect = lower value 1.05 | locus YBR229C, strain ROT2, stronger effect = lower value 0.988 | locus YBR231C, strain swc5, stronger effect = lower value 0.942 | locus YBR279W, strain paf1, stronger effect = lower value 0.984 | locus YCL011C, strain gbp2, stronger effect = lower value 0.95 | locus YCL016C, strain dcc1, stronger effect = lower value 0.989 | locus YCL029C, strain bik1, stronger effect = lower value 0.985 | locus YCL061C, strain MRC1, stronger effect = lower value 0.989 | locus YCL069W, strain vba3, stronger effect = lower value 0.938 | locus YCR088W, strain abp1, stronger effect = lower value 0.972 | locus YDL005C, strain med2, stronger effect = lower value 0.958 | locus YDL035C, strain GPR1, stronger effect = lower value 1.05 | locus YDL040C, strain nat1, stronger effect = lower value 0.967 | locus YDL074C, strain BRE1, stronger effect = lower value 0.992 | locus YDL101C, strain DUN1, stronger effect = lower value 1.01 | locus YDL185W, strain tfp1, stronger effect = lower value 1.01 | locus YDL192W, strain arf1, stronger effect = lower value 1 | locus YDR001C, strain nth1, stronger effect = lower value 0.983 | locus YDR069C, strain doa4, stronger effect = lower value 0.971 | locus YDR101C, strain arx1, stronger effect = lower value 0.987 | locus YDR137W, strain rgp1, stronger effect = lower value 0.939 | [2] 1.04 | locus YDR159W, strain sac3, stronger effect = lower value 0.974 | locus YDR162C, strain NBP2, stronger effect = lower value 1.06 | locus YDR195W, strain ref2 0.975 | locus YDR297W, strain sur2, stronger effect = lower value 0.979 | locus YDR318W, strain mcm21, stronger effect = lower value 0.995 | locus YDR334W, strain swr1, stronger effect = lower value 0.956 | locus YDR335W, strain msn5, stronger effect = lower value 0.975 | locus YDR388W, stronger effect = lower value 1.01 | locus YDR392W, strain spt3, stronger effect = lower value 0.813 | locus YDR502C, strain sam2, stronger effect = lower value 1.01 | locus YEL003W, strain gim4, stronger effect = lower value 0.982 | locus YEL037C, strain rad23, stronger effect = lower value 0.965 | locus YEL061C, strain CIN8 (second series), stronger effect = lower value 0.953 | locus YEL061C, strain CIN8, stronger effect = lower value 1.01 | locus YER015W, strain faa2, stronger effect = lower value 0.982 | locus YER016W, strain bim1, stronger effect = lower value 0.976 | locus YER110C, stronger effect = lower value 0.981 | locus YER111C, strain swi4, stronger effect = lower value 0.947 | locus YER155C, strain BEM2, stronger effect = lower value 0.991 | locus YER167W, strain BCK2, stronger effect = lower value 1.01 | locus YFR010W, strain ubp6, stronger effect = lower value 0.993 | locus YGL078C, strain dbp3, stronger effect = lower value 0.995 | locus YGL086W, strain mad1, stronger effect = lower value 0.989 | locus YGL167C, strain pmr1, stronger effect = lower value 0.966 | locus YGL173C, strain kem1, stronger effect = lower value 0.976 | locus YGL227W, strain vid30, stronger effect = lower value 0.955 | locus YGL240W, strain doc1, stronger effect = lower value 0.976 | locus YGL248W, strain PDE1, stronger effect = lower value 1.01 | locus YGL253W, strain hxk2, stronger effect = lower value 0.975 | locus YGR135W, strain pre9, stronger effect = lower value 1.03 | locus YGR252W, strain gcn5, stronger effect = lower value 1.04 | locus YHR013C, strain ard1, stronger effect = lower value 0.956 | locus YHR027C, strain rpn1, stronger effect = lower value 0.992 | locus YHR030C, strain SLT2, stronger effect = lower value 1 | locus YHR079C, strain IRE1 (second series), stronger effect = lower value 0.992 | locus YHR079C, strain IRE1, stronger effect = lower value 1.01 | locus YHR094C, strain hxt1, stronger effect = lower value 0.992 | locus YHR129C, strain ARP1, stronger effect = lower value 0.998 | locus YHR142W, strain chs7, stronger effect = lower value 0.974 | locus YHR200W, strain rpn10, stronger effect = lower value 1 | locus YIL066C, strain RNR3, stronger effect = lower value 1.03 | locus YIL073C, strain SPO22, stronger effect = lower value 1.3 | locus YIL125W, strain kgd1, stronger effect = lower value 0.994 | locus YIR030C, strain dcg1, stronger effect = lower value 0.995 | locus YJL092W, strain hpr5, stronger effect = lower value 0.941 | locus YJL095W, strain BCK1 (second series), stronger effect = lower value 0.97 | locus YJL095W, strain BCK1, stronger effect = lower value 0.991 and 0.952 | locus YJL115W, strain asf1, stronger effect = lower value 0.972 | locus YJL129C, strain trk1, stronger effect = lower value 0.914 | locus YJL134W, strain LCB3, stronger effect = lower value 1 | locus YJL154C, strain vps35, stronger effect = lower value 0.971 | locus YJL164C, strain tpk1, stronger effect = lower value 0.999 | locus YJL166W, strain qcr8, stronger effect = lower value 0.976 | locus YJL168C, strain set2, stronger effect = lower value 0.988 | locus YJL187C, strain SWE1 (second series), stronger effect = lower value 0.997 | locus YJR043C, strain POL32, stronger effect = lower value 1.06 | locus YJR066W, strain TOR1, stronger effect = lower value 0.968 | locus YKL009W, strain mrt4, stronger effect = lower value 1.02 | locus YKL068W, stronger effect = lower value 1.01 | locus YKL085W, strain MDH1 (second series), stronger effect = lower value 0.997 | locus YKL085W, strain MDH1, stronger effect = lower value 0.997 | locus YKL160W, strain elf1, stronger effect = lower value 0.997 | locus YKL190W, strain CNB1, stronger effect = lower value 1.06 | locus YKR001C, strain vps1, stronger effect = lower value 0.989 | locus YKR026C, strain gcn3, stronger effect = lower value 0.961 | locus YKR091W, strain srl3, stronger effect = lower value 0.978 | locus YLL001W, strain dnm1, stronger effect = lower value 0.988 | locus YLL026W, stronger effect = lower value 0.974 | locus YLL041C, strain sdh2, stronger effect = lower value 0.989 | locus YLR027C, strain aat2, stronger effect = lower value 0.986 | locus YLR039C, strain RIC1, stronger effect = lower value 1.01 | locus YLR058C, strain SHM2, stronger effect = lower value 1 | locus YLR102C, strain apc9, stronger effect = lower value 0.987 | locus YLR113W, strain HOG1, stronger effect = lower value 0.946 | locus YLR221C, strain rsa3, stronger effect = lower value 0.944 | locus YLR258W, strain gsy2, stronger effect = lower value 0.957 | locus YLR262C, strain YPT6 (second series), stronger effect = lower value 0.939 | locus YLR262C, strain YPT6, stronger effect = lower value 0.977 | locus YLR268W, strain sec22, stronger effect = lower value 0.991 | locus YLR320W, strain mms22, stronger effect = lower value 0.951 | locus YLR330W, strain CHS5, stronger effect = lower value 1.06 | locus YLR342W, strain FKS1 (second series), stronger effect = lower value 1.03 | locus YLR342W, strain FKS1, stronger effect = lower value 0.964 | locus YLR357W, strain rsc2, stronger effect = lower value 0.953 | locus YLR370C, strain arc18, stronger effect = lower value 0.969 | locus YLR371W, strain rom2, stronger effect = lower value 1 | locus YLR384C, strain iki3, stronger effect = lower value 0.97 | locus YLR418C, strain cdc73, stronger effect = lower value 0.953 | locus YML016C, strain PPZ1, stronger effect = lower value 0.989 | locus YML032C, strain rad52, stronger effect = lower value 1.02 | locus YML120C, strain ndi1, stronger effect = lower value 0.973 | locus YML124C, strain tub3, stronger effect = lower value 0.985 | locus YMR078C, strain ctf18, stronger effect = lower value 0.999 | locus YMR129W, stronger effect = lower value 0.963 | locus YMR205C, strain PFK2, stronger effect = lower value 1.02 | locus YMR223W, strain ubp8, stronger effect = lower value 1.01 | locus YMR231W, strain pep5, stronger effect = lower value 0.999 | locus YMR263W, strain SAP30, stronger effect = lower value 1.03 | [3] 1.01 | locus YNL067W, strain RPL9B, stronger effect = lower value 1.03 | locus YNL071W, strain lat1, stronger effect = lower value 0.97 | locus YNL183C, strain NPR1, stronger effect = lower value 0.923 | locus YNL209W, strain ssb2, stronger effect = lower value 0.974 | locus YNL233W, strain BNI4, stronger effect = lower value 1.01 | locus YNL248C, strain rpa49, stronger effect = lower value 0.983 | locus YNL250W, strain rad50, stronger effect = lower value 0.982 | locus YNL271C, strain bni1, stronger effect = lower value 0.99 | locus YNL298W, strain CLA4, stronger effect = lower value 1.01 | locus YNL307C, strain MCK1, stronger effect = lower value 0.995 | locus YNL322C, strain KRE1 (second series), stronger effect = lower value 0.949 | [4] 1 | locus YNR049C, strain mso1, stronger effect = lower value 0.973 | locus YNR052C, strain pop2, stronger effect = lower value 1.01 | locus YOL012C, strain htz1 0.359 | locus YOL147C, strain pex11, stronger effect = lower value 0.99 | locus YOR001W, strain rrp6, stronger effect = lower value 0.927 | locus YOR061W, strain CKA2, stronger effect = lower value 0.992 | locus YOR069W, strain VPS5, stronger effect = lower value 0.995 | locus YOR070C, strain gyp1, stronger effect = lower value 0.975 | locus YOR080W, strain dia2, stronger effect = lower value 0.988 | locus YOR083W, strain WHI5, stronger effect = lower value 1 | locus YOR106W, strain vam3, stronger effect = lower value 0.985 | locus YOR136W, strain idh2, stronger effect = lower value 0.988 | locus YOR144C, strain elg1, stronger effect = lower value 0.994 | locus YOR184W, strain ser1, stronger effect = lower value 0.999 | locus YOR231W, strain MKK1, stronger effect = lower value 0.997 | locus YOR265W, strain rbl2, stronger effect = lower value 0.987 | locus YOR270C, strain vph1, stronger effect = lower value 1.01 | locus YOR290C, strain snf2, stronger effect = lower value 1 | locus YOR316C, strain cot1, stronger effect = lower value 0.986 | locus YPL051W, strain arl3, stronger effect = lower value 0.974 | locus YPL078C, strain atp4, stronger effect = lower value 0.971 | locus YPL106C, strain sse1, stronger effect = lower value 1.01 | locus YPL240C, strain hsp82, stronger effect = lower value 0.959 | [5] 0.997 | locus YPL256C, strain CLN2, stronger effect = lower value 0.981 | locus YPR119W, strain clb2, stronger effect = lower value 0.985 | locus YPR141C, strain kar3, stronger effect = lower value 0.982 | locus YPR163C, strain tif3, stronger effect = lower value 0.99 | locus YPR167C, strain met16, stronger effect = lower value 1 | strain wtn01, stronger effect = lower value 0.995
